The source of these data is PubChem BioAssay (EPA / NIEHS).

Active and inactive are the calls of the source. How the source made its calls: active means hit-call score of the fitted dose curve at least 0.9, where 1 is the maximum; inactive means score below 0.9.

Holding throughout (conditions): mRNA level, 48 h; actives raise or lower the signal
Read-out in assay [1]: Peroxisomal acyl-coenzyme A oxidase 1 (ACOX1) gene, ACOX1 (gene 51)
The assay can be described thus: LTEA_HepaRG_ACOX1: Life Technologies and Expression Analysis (LTEA) Assay for Peroxisomal acyl-coenzyme A oxidase 1 (ACOX1) gene using HepaRG (AID 2283467). In short, it runs like this: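 Measured by qRT-PCR against three housekeeping genes: ACOX1 transcript change in human HepaRG cells after 48 h dosing. Concentrations ran up to 100 uM in half-log steps. Curves were fitted bidirectionally relative to 0.5% DMSO.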

Read-out in assay [2]: Alkaline Phosphatase, Placental (ALPP) gene, ALPP (gene 250)
The assay can be described thus: LTEA_HepaRG_ALPP: Life Technologies and Expression Analysis (LTEA) Assay for Alkaline Phosphatase, Placental (ALPP) gene using HepaRG (AID 2283468). In short, it runs like this:
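ALPP transcript level, measured by qRT-PCR and normalized to three housekeeping genes (ACTB, GAPDH, POLR2A), after 48 h dosing of differentiated HepaRG in serum-free induction medium. Top concentration 100 uM with half-log dilutions (8 points, 0.5% DMSO, duplicates); bidirectional fitting relative to DMSO.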

Read-out in assay [3]: Bcl-2 (BAD) gene, BAD (gene 572)
The assay can be described thus: LTEA_HepaRG_BAD: Life Technologies and Expression Analysis (LTEA) Assay for Bcl-2 (BAD) gene using HepaRG (AID 2283469). Put shortly: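 BAD transcript change, measured by qRT-PCR against three housekeeping genes and fitted in both directions relative to 0.5% DMSO, after 48 h chemical treatment of human HepaRG liver cells at concentrations up to 100 uM.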

Read-out in assay [4]: adenosine kinase (ADK) gene, ADK (gene 132)
The assay can be described thus: LTEA_HepaRG_ADK: Life Technologies and Expression Analysis (LTEA) Assay for adenosine kinase (ADK) gene using HepaRG (AID 2283471). Put shortly:
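Following 48 h exposure of HepaRG cells in 0.5% DMSO (top concentration 100 uM, duplicate wells), ADK mRNA induction or suppression was measured by qRT-PCR, normalised to ACTB/GAPDH/POLR2A, and fitted bidirectionally relative to vehicle.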

Read-out in assay [5]: Alpha-fetoprotein (AFP) gene, AFP (gene 174)
Nature of the assay: LTEA_HepaRG_AFP: Life Technologies and Expression Analysis (LTEA) Assay for Alpha-fetoprotein (AFP) gene using HepaRG (AID 2283472). Put shortly:
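After a 48 h plating period, cells are moved to serum-free induction medium and dosed in duplicate (100 uM maximum, half-log dilutions, 0.5% DMSO) for another 48 h. Total RNA goes to TaqMan qRT-PCR; AFP signal is housekeeping-normalized.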

Read-out in another assay: BCL2L11 (gene 10018)
The assay can be described thus: LTEA_HepaRG_BCL2L11: Life Technologies and Expression Analysis (LTEA) Assay for Bcl-2 (BCL2L11) gene using HepaRG (AID 2283473). Put shortly: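 BCL2L11 transcript levels are measured by Fluidigm qRT-PCR, normalized to three housekeeping genes. HepaRG cultures were plated 48 h, then treated 48 h with test chemical (top 100 uM, half-log, 0.5% DMSO vehicle); curves were fitted bidirectionally against DMSO.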

Read-out in assay [6]: Apolipoprotein A-V (APOA5) gene, APOA5 (gene 116519)
The assay can be described thus: LTEA_HepaRG_APOA5: Life Technologies and Expression Analysis (LTEA) Assay for Apolipoprotein A-V (APOA5) gene using HepaRG (AID 2283474). Put shortly: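 APOA5 transcript levels were quantified by qRT-PCR, normalized to three housekeeping genes, after 48 h chemical treatment of HepaRG cells (8 points, 100 uM maximum, half-log steps, 0.5% DMSO). Curves fitted in both directions against vehicle.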

Read-out in assay [7]: Apoptosis regulator Bcl-2 (Homo sapiens) (UniProt P10415)
Nature of the assay: LTEA_HepaRG_BCL2: Life Technologies and Expression Analysis (LTEA) Assay for Bcl-2 gene using HepaRG (AID 2283475).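 Further: BCL2 transcript by TaqMan qRT-PCR normalised to ACTB GAPDH and POLR2A.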 In short, it runs like this:
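Expression change of BCL2 mRNA in HepaRG after 48 h dosing, quantified by TaqMan qRT-PCR against three endogenous controls. Concentration-response used eight points up to 100 uM, vehicle 0.5% DMSO.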

Read-out in assay [8]: Bcl-2 (BID) gene, BID (gene 637)
Nature of the assay: LTEA_HepaRG_BID: Life Technologies and Expression Analysis (LTEA) Assay for Bcl-2 (BID) gene using HepaRG (AID 2283476). Put shortly: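 Gain or loss of BID expression is fitted relative to 0.5% DMSO vehicle. Human HepaRG liver cells received a 48 h chemical exposure over an eight-point concentration range.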

Read-out in another assay: Caspase-3 (Homo sapiens) (UniProt P42574)
The assay can be described thus: LTEA_HepaRG_CASP3: Life Technologies and Expression Analysis (LTEA) Assay for cysteine-aspartic acid protease (CASP3) using HepaRG (AID 2283477). Put shortly:
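Expression of CASP3 was quantified by TaqMan qRT-PCR against three housekeeping genes (ACTB, GAPDH, POLR2A), bidirectionally versus 0.5% DMSO. HepaRG cultures received compounds in duplicate, top 100 uM with half-log steps, for 48 h in serum-free induction medium.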

Read-out in assay [9]: Cytochrome P450 (CYP24A1), CYP24A1 (gene 1591)
Nature of the assay: LTEA_HepaRG_CYP24A1: Life Technologies and Expression Analysis (LTEA) Assay for Cytochrome P450 (CYP24A1) using HepaRG (AID 2283478). Put shortly: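 mRNA of CYP24A1 quantified by TaqMan qRT-PCR (ACTB/GAPDH/POLR2A normalization) after 48 h chemical exposure of HepaRG cells, top concentration 100 uM, half-log steps, 0.5% DMSO vehicle, duplicates. Curves fitted bidirectionally against DMSO baseline.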

Read-out in assay [10]: Cytochrome P450 (CYP1A2), CYP1A2 (gene 1544)
The assay can be described thus: LTEA_HepaRG_CYP1A2: Life Technologies and Expression Analysis (LTEA) Assay for Cytochrome P450 (CYP1A2) using HepaRG (AID 2283479). In short, it runs like this:
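CYP1A2 transcript measured by TaqMan qRT-PCR against three housekeeping genes after 48-hour chemical exposure of HepaRG cells. Eight-point half-log series topping at 100 uM in 0.5% DMSO, duplicates; gain or loss fitted relative to vehicle.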

Read-out in assay [11]: cysteine-aspartic acid protease (CASP8), CASP8 (gene 841)
The assay can be described thus: LTEA_HepaRG_CASP8: Life Technologies and Expression Analysis (LTEA) Assay for cysteine-aspartic acid protease (CASP8) using HepaRG (AID 2283480). In short, it runs like this:
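HepaRG, 48 h exposure, duplicate wells; 8 conc, half-log from 100 uM, 0.5% DMSO. Serum-free induction medium. CASP8 mRNA by TaqMan qRT-PCR, norm. ACTB/GAPDH/POLR2A; gain/loss fitted vs DMSO.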

Read-out in assay [12]: Cytochrome P450 2C19 (Homo sapiens) (UniProt P33261)
The assay can be described thus: LTEA_HepaRG_CYP2C19: Life Technologies and Expression Analysis (LTEA) Assay for CYP2C19 using HepaRG (AID 2283482). In short, it runs like this: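 CYP2C19 transcript levels by qRT-PCR, normalized to three housekeeping genes, in HepaRG cells after 48 h chemical exposure. Eight-point half-log series topping at 100 uM, 0.5% DMSO vehicle. Increases and decreases both fitted against DMSO.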

Read-out in another assay: CYP2C8 (gene 1558)
The assay can be described thus: LTEA_HepaRG_CYP2C8: Life Technologies and Expression Analysis (LTEA) Assay for CYP2C8 using HepaRG (AID 2283483). Put shortly: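 CYP2C8 mRNA induction or loss, by qRT-PCR normalized to ACTB/GAPDH/POLR2A, is read in HepaRG cells after 48 h treatment. Concentrations run from 100 uM down in half-log dilutions, with 0.5% DMSO as vehicle and baseline.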

Read-out in the next assay: CYP2C9 (gene 1559)
The assay can be described thus: LTEA_HepaRG_CYP2C9: Life Technologies and Expression Analysis (LTEA) Assay for CYP2C9 using HepaRG (AID 2283484). Put shortly:
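Cells plated 48 h, switched to serum-free induction medium, then treated in duplicate for 48 h at eight concentrations (max 100 uM, 0.5% DMSO). RNA then analysed by qRT-PCR for CYP2C9; curves fitted in both directions relative to DMSO.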

Read-out in the next assay: CYP2E1 (gene 1571)
The assay can be described thus: LTEA_HepaRG_CYP2E1: Life Technologies and Expression Analysis (LTEA) Assay for CYP2E1 using HepaRG (AID 2283485). In short, it runs like this:
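Differentiated HepaRG cells were treated in duplicate for 48 h with chemicals in 0.5% DMSO, from 100 uM downward in half-log dilutions. RNA was then analysed by qRT-PCR for CYP2E1 induction or loss.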

Read-out in the next assay: CYP4A11 (gene 1579)
The assay can be described thus: LTEA_HepaRG_CYP4A11: Life Technologies and Expression Analysis (LTEA) Assay for CYP4A11 using HepaRG (AID 2283486). Put shortly: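 Readout is CYP4A11 transcript level by qRT-PCR, normalized to three housekeeping genes and fitted bidirectionally against 0.5% DMSO. Human HepaRG cells were treated 48 h, in duplicate, with an 8-point half-log series topping at 100 uM.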

Read-out in assay [13]: Cytochrome P450 (CYP2B6), CYP2B6 (gene 1555)
The assay can be described thus: LTEA_HepaRG_CYP2B6: Life Technologies and Expression Analysis (LTEA) Assay for Cytochrome P450 (CYP2B6) using HepaRG (AID 2283481). In short, it runs like this: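 CYP2B6 transcript level quantified by qRT-PCR against three housekeeping genes, fitted bidirectionally relative to DMSO. HepaRG cultures received chemicals for 48 h, 8-point half-log series from 100 uM in 0.5% DMSO, duplicate wells, serum-free induction medium.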

Apoptosis regulator Bcl-2 (Homo sapiens), sequence (P10415 whole entry, looked up): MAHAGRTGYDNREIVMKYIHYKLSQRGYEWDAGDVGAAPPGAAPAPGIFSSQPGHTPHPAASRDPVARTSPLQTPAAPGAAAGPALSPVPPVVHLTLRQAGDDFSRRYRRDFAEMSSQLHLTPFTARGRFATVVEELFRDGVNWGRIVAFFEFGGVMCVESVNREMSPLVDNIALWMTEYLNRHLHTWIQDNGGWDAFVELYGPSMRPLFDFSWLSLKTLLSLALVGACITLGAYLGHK
Caspase-3 (Homo sapiens), sequence (P42574 whole entry, looked up): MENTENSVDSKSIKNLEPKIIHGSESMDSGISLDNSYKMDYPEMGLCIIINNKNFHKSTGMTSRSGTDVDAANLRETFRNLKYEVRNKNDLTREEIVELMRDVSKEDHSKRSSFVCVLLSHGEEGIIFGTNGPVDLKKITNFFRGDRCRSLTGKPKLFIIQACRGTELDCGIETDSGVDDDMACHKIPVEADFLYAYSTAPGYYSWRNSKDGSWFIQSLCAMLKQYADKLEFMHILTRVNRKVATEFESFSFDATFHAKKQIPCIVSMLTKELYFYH
Cytochrome P450 2C19 (Homo sapiens), sequence (P33261 whole entry, looked up): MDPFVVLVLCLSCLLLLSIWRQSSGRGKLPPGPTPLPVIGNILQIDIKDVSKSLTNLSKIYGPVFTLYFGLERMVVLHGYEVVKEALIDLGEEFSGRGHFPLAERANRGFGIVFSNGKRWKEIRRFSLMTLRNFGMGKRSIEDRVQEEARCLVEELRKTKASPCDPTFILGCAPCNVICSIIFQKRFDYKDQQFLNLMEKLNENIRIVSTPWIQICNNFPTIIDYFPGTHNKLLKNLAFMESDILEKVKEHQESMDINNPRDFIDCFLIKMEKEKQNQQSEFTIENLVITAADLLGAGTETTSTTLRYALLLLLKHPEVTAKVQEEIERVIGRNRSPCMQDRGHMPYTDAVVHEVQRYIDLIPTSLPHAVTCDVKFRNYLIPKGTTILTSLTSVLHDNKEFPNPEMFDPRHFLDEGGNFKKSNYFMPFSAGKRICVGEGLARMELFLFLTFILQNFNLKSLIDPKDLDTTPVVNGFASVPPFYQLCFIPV

For `C#CC(O)C(CC)CCCC` (stereo not drawn), the result (in [1]; in assay [2]; in assay [3]; in [4]; in assay [5]; with BCL2L11 (gene 10018)) was inactive. Also, the call (in assay [6]; in assay [7]; in assay [8]; with Caspase-3 (Homo sapiens); in assay [9]; in assay [10]) was inactive. Further, the compound was called inactive (in [11]; in [12]; in the assay with CYP2C8 (gene 1558); in the assay with CYP2C9 (gene 1559); in the assay with CYP2E1 (gene 1571); with CYP4A11 (gene 1579)).

Consider `CCCCCCC(C=O)=Cc1ccccc1`, for which the call (in assay [1]; in assay [2]; in assay [3]; in assay [4]; in assay [5]; with BCL2L11 (gene 10018)) was inactive. For the same compound, the outcome (in assay [6]; in assay [7]; in [8]; with Caspase-3 (Homo sapiens); in assay [9]; in assay [11]) was inactive. Further, the compound was classed as inactive (in [12]; with CYP2C8 (gene 1558); in the assay with CYP2C9 (gene 1559); with CYP2E1 (gene 1571); in the assay with CYP4A11 (gene 1579)).

`CN(C)CCCN(C)CCCN(C)C`: the outcome (in [1]; in [2]; in assay [3]; in assay [4]; in assay [5]; with BCL2L11 (gene 10018)) was inactive. The compound was called inactive (in [6]; in assay [7]; in assay [8]; with Caspase-3 (Homo sapiens); in assay [9]; in assay [11]). In addition, the compound was classed as inactive (in assay [12]; with CYP2C8 (gene 1558); in the assay with CYP2C9 (gene 1559); in the assay with CYP2E1 (gene 1571); with CYP4A11 (gene 1579)).

Consider `CC(C)c1cccc(C(C)C)c1NC(=O)NS(=O)(=O)c1cc(C(C)(C)O)co1`, for which the result (in assay [1]; in assay [2]; in assay [3]; in assay [4]; in [5]; with BCL2L11 (gene 10018)) was inactive. Moreover, the compound was classed as inactive (in [6]; in assay [7]; in assay [8]; with Caspase-3 (Homo sapiens); in [9]; in assay [11]). In addition, the outcome with CYP2C8 (gene 1558) and with CYP2C9 (gene 1559) was inactive. Also, the half-maximal activity concentration (AC50) was 5.18 µM (active) in assay [13], 8.04 µM (active) in [12], 33.9 µM (active) with CYP2E1 (gene 1571) and 29.5 µM (active) in the assay with CYP4A11 (gene 1579).

Consider `CC(C)OC(=O)C(C)(C)Oc1ccc(C(=O)c2ccc(Cl)cc2)cc1`, for which the result (in assay [1]; in assay [2]; in assay [3]; in [4]; in assay [5]; in the assay with BCL2L11 (gene 10018)) was inactive. Besides, the outcome (in [7]; with Caspase-3 (Homo sapiens); in [9]; in assay [11]; in [12]; in the assay with CYP2C8 (gene 1558)) was inactive. The call with CYP2C9 (gene 1559) and with CYP2E1 (gene 1571) was inactive. In addition, the half-maximal activity concentration (AC50) in assay [6] is 0.0432 µM (active); in assay [8], 0.0422 µM (active); in assay [13], 63.3 µM (active); with CYP4A11 (gene 1579) it was 3.85 µM (active).

The term AC50 denotes the concentration giving half of the maximal activity seen.
